# Reference: the supplement of paper PMC6897291
# System: U-2932
# Assay: growth inhibition by drug alone (1 - RLU/untreated control) (fraction); higher = stronger inhibition
# Conditions: 177Lu-lilotomab satetraxetan 0 ug/ml
# Procedure: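 U-2932 ABC-DLBCL cells were pretreated or not for 18 h with 1 ug/ml 177Lu-lilotomab satetraxetan (600 MBq/mg), washed and seeded (3000 cells/well) on 384-well plates pre-printed with the Selleck Cambridge Cancer Compound library. Viability was read by RealTime-Glo luminescence on days 3-6 after seeding. Effect = 1 - RLU/mean RLU of the 48 untreated no-drug control wells per plate; Bliss score = (M-E)/(1-Fa), with E the expected Bliss-additive effect.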
Structure (SMILES),"growth inhibition by drug alone (10 nM, time (day): 3)","growth inhibition by drug alone (10 nM, time (day): 4)","growth inhibition by drug alone (10 nM, time (day): 5)","growth inhibition by drug alone (10 nM, time (day): 6)","growth inhibition by drug alone (1000 nM, time (day): 3)","growth inhibition by drug alone (1000 nM, time (day): 4)","growth inhibition by drug alone (1000 nM, time (day): 5)","growth inhibition by drug alone (1000 nM, time (day): 6)"
CC[C@@H](C(=O)[C@@H](C)[C@@H](O)[C@H](C)[C@@H]1O[C@@H]([C@@H](CC)C(=O)O)CC[C@@H]1C)[C@H]1O[C@]2(C=C[C@@H](O)[C@]3(CC[C@@](C)([C@H]4CC[C@](O)(CC)[C@H](C)O4)O3)O2)[C@H](C)C[C@@H]1C [Salinomycin (Procoxacin)],0.136,0.115,0.00536,-0.0492,0.311,0.423,0.542,0.721
CC(C)[C@]12O[C@H]1[C@@H]1O[C@]13[C@]1(O[C@H]1C[C@H]1C4=C(CC[C@@]13C)C(=O)OC4)[C@@H]2O [Triptolide],0.345,0.52,0.63,0.677,0.959,0.971,0.978,0.982
CC(O)(CS(=O)(=O)c1ccc(F)cc1)C(=O)Nc1ccc(C#N)c(C(F)(F)F)c1 (stereo not given) [Bicalutamide (Casodex)],0.0907,0.0654,-0.0744,-0.0699,-0.0505,-0.00664,-0.0598,-0.262
Cc1ccccc1-n1c(Cn2cnc3c(N)ncnc32)nc2cccc(C)c2c1=O,0.0494,0.000763,0.0122,0.0686,0.047,0.0488,0.0186,0.102
Cc1cc2c(C(C)C)c(O)c(O)c(C=O)c2c(O)c1-c1c(C)cc2c(C(C)C)c(O)c(O)c(C=O)c2c1O [Gossypol],-0.0803,-0.0436,-0.0537,-0.0327,-0.00328,0.00751,0.00351,0.0148
